Reference: PubChem BioAssay AID1159580 (chemical genetic matrix, 2015)
About 2,000 (36%) of roughly 5,500 compounds were called active. Inconclusive results (about 18%) are left out. No stated cut-off is given here; in the data, active means normalized growth mostly below about 0.91 (no sharp cut-off); inconclusive means no clear call, values can overlap the other calls; inactive means mostly above about 0.92. Some of the results follow.

Assay: chemical genetic growth profiling, strain panel (AID 1159580);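 further: tested at 20 µM; growth read once vehicle control cultures reached saturation at 30 °C; 1 = growth at the plate median or of vehicle wells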
Conditions: S. cerevisiae deletion strains, growth OD
[1] = locus YHR030C, strain SLT2, stronger effect = lower value
[2] = locus YHR079C, strain IRE1, stronger effect = lower value
[3] = locus YJL095W, strain BCK1, stronger effect = lower value
[4] = locus YJR066W, strain TOR1, stronger effect = lower value
[5] = locus YLR113W, strain HOG1, stronger effect = lower value
[6] = locus YNL183C, strain NPR1, stronger effect = lower value
[7] = locus YOR231W, strain MKK1, stronger effect = lower value
[8] = locus YPL256C, strain CLN2, stronger effect = lower value

Measured: normalized growth

CN/C(=C\[N+](=O)[O-])NCCSCc1csc(CN(C)C)n1
inactive: [1] 1.05 | [2] 1.04 | [3] 1.06 | [4] 0.927 | [5] 1.06 | [6] 0.996 | [7] 1.07 | [8] 1.08

CC(O)(P(=O)(O)O)P(=O)(O)O
inactive: locus YAL021C, strain ccr4, stronger effect = lower value 1.03 | locus YAL026C, strain drs2, stronger effect = lower value 0.993 | locus YAL030W, strain snc1, stronger effect = lower value 0.993 | locus YBL061C, strain skt5, stronger effect = lower value 0.993 | locus YBR009C, strain hhf1, stronger effect = lower value 0.976 | locus YBR023C, strain chs3, stronger effect = lower value 0.99 | locus YBR171W, strain sec66, stronger effect = lower value 0.992 | locus YBR231C, strain swc5, stronger effect = lower value 0.992 | locus YBR279W, strain paf1, stronger effect = lower value 0.997 | locus YCL011C, strain gbp2, stronger effect = lower value 0.99 | locus YCL016C, strain dcc1, stronger effect = lower value 0.988 | locus YCL061C, strain MRC1, stronger effect = lower value 1 | locus YCL069W, strain vba3, stronger effect = lower value 0.992 | locus YCR088W, strain abp1, stronger effect = lower value 0.989 | locus YDL005C, strain med2, stronger effect = lower value 1 | locus YDL040C, strain nat1, stronger effect = lower value 0.997 | locus YDR001C, strain nth1, stronger effect = lower value 0.988 | locus YDR069C, strain doa4, stronger effect = lower value 0.978 | locus YDR137W, strain rgp1, stronger effect = lower value 1 | locus YDR159W, strain sac3, stronger effect = lower value 0.955 | locus YDR195W, strain ref2 0.93 | locus YDR297W, strain sur2, stronger effect = lower value 0.993 | locus YDR334W, strain swr1, stronger effect = lower value 0.987 | locus YDR335W, strain msn5, stronger effect = lower value 0.991 | locus YDR392W, strain spt3, stronger effect = lower value 0.868 | locus YEL003W, strain gim4, stronger effect = lower value 0.982 | locus YEL037C, strain rad23, stronger effect = lower value 0.985 | locus YEL061C, strain CIN8 (second series), stronger effect = lower value 0.982 | locus YER015W, strain faa2, stronger effect = lower value 0.999 | locus YER016W, strain bim1, stronger effect = lower value 0.979 | locus YER111C, strain swi4, stronger effect = lower value 0.989 | locus YER155C, strain BEM2 (second series), stronger effect = lower value 0.969 | locus YFR010W, strain ubp6, stronger effect = lower value 0.993 | locus YGL167C, strain pmr1, stronger effect = lower value 0.982 | locus YGL173C, strain kem1, stronger effect = lower value 0.987 | locus YGL227W, strain vid30, stronger effect = lower value 0.993 | locus YGL240W, strain doc1, stronger effect = lower value 0.982 | locus YGL253W, strain hxk2, stronger effect = lower value 0.984 | locus YHR013C, strain ard1, stronger effect = lower value 0.954 | locus YHR027C, strain rpn1, stronger effect = lower value 0.996 | [1] 0.958 | [2] 0.961 | locus YHR142W, strain chs7, stronger effect = lower value 0.998 | locus YJL092W, strain hpr5, stronger effect = lower value 0.987 | locus YJL095W, strain BCK1 (second series), stronger effect = lower value 0.994 | [3] 0.995 | locus YJL115W, strain asf1, stronger effect = lower value 0.986 | locus YJL129C, strain trk1, stronger effect = lower value 0.989 | locus YJL154C, strain vps35, stronger effect = lower value 0.986 | locus YJL164C, strain tpk1, stronger effect = lower value 1 | locus YJL166W, strain qcr8, stronger effect = lower value 0.996 | locus YJL187C, strain SWE1, stronger effect = lower value 1 | [4] 0.93 | locus YKL160W, strain elf1, stronger effect = lower value 1.03 | locus YKR026C, strain gcn3, stronger effect = lower value 0.993 | locus YKR091W, strain srl3, stronger effect = lower value 0.995 | locus YLL001W, strain dnm1, stronger effect = lower value 0.98 | locus YLL026W, stronger effect = lower value 0.996 | locus YLL041C, strain sdh2, stronger effect = lower value 0.994 | locus YLR027C, strain aat2, stronger effect = lower value 0.999 | [5] 0.976 | locus YLR221C, strain rsa3, stronger effect = lower value 1.02 | locus YLR258W, strain gsy2, stronger effect = lower value 0.982 | locus YLR262C, strain YPT6 (second series), stronger effect = lower value 1 | locus YLR320W, strain mms22, stronger effect = lower value 0.983 | locus YLR342W, strain FKS1, stronger effect = lower value 1 | locus YLR357W, strain rsc2, stronger effect = lower value 0.981 | locus YLR370C, strain arc18, stronger effect = lower value 0.996 | locus YLR384C, strain iki3, stronger effect = lower value 0.995 | locus YML120C, strain ndi1, stronger effect = lower value 1.01 | locus YMR058W, strain fet3, stronger effect = lower value 0.998 | locus YMR125W, strain sto1, stronger effect = lower value 0.979 | locus YMR129W, stronger effect = lower value 0.994 | locus YMR205C, strain PFK2, stronger effect = lower value 0.967 | locus YMR231W, strain pep5, stronger effect = lower value 0.993 | locus YNL071W, strain lat1, stronger effect = lower value 0.993 | [6] 0.929 | locus YNL209W, strain ssb2, stronger effect = lower value 0.994 | locus YNL248C, strain rpa49, stronger effect = lower value 1.01 | locus YNL322C, strain KRE1 (second series), stronger effect = lower value 1 | locus YNR049C, strain mso1, stronger effect = lower value 0.985 | locus YOR001W, strain rrp6, stronger effect = lower value 1.02 | locus YOR070C, strain gyp1, stronger effect = lower value 0.992 | locus YOR080W, strain dia2, stronger effect = lower value 0.997 | locus YOR083W, strain WHI5, stronger effect = lower value 1.03 | locus YOR106W, strain vam3, stronger effect = lower value 1.02 | [7] 0.972 | locus YOR265W, strain rbl2, stronger effect = lower value 0.989 | locus YOR270C, strain vph1, stronger effect = lower value 0.99 | locus YOR290C, strain snf2, stronger effect = lower value 0.916 | locus YPL051W, strain arl3, stronger effect = lower value 1.01 | locus YPL078C, strain atp4, stronger effect = lower value 1.01 | locus YPL106C, strain sse1, stronger effect = lower value 0.985 | locus YPL240C, strain hsp82, stronger effect = lower value 0.983 | [8] 0.921
